# Assay outcomes (PubChem BioAssay)
# Compounds with a hit are over-represented: about 21% of the library has one in this group of screens.
# DRD3 antagonist: antagonists of human D3 dopamine receptor; P35462; max response, negative = inhibition, %; D3R cells, DiscoveRx beta-arrestin luminescence, antagonist mode; active compounds read low; hit rate 2.5% among 360,000; in the data active = max response below about -50%; inconclusive = no clear call, values can overlap the other calls; note: % is set by controls: 0 for no effect and ±100 for the full control effect
# Target sequence (P35462 whole entry, looked up): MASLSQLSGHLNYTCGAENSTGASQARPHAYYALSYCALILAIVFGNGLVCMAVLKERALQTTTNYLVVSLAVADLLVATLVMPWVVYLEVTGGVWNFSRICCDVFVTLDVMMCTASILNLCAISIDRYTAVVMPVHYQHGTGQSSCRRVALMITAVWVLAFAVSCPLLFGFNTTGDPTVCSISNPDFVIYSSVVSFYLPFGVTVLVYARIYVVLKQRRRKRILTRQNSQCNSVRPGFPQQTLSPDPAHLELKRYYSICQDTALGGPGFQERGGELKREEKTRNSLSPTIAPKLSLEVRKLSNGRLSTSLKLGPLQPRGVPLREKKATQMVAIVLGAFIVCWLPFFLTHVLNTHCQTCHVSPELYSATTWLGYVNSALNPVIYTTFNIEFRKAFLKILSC
#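 Cells expressing the human receptor were seeded at 1500 cells/well, incubated overnight at 37 degrees C in 5% CO2, then exposed to library compounds with dopamine controls for 90 minutes at 37 degrees C before luminescent detection.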
# DRD3 agonist: D3 dopamine receptor (human) agonism; P35462; D3R DiscoveRx beta-arrestin cells, luminescence, 90 min; max activation, %; hit rate 0.58% among 410,000; AID 652048; in the data active = max activation above about 30%; note: 0% is about no effect
#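 Agonist mode: compounds and dopamine controls were applied to plated cells for 90 min at 37 degrees C after an overnight attachment at 1500 cells/well. Luminescent read-out followed 30 - 60 minutes at room temperature with DiscoveRx detection reagent.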
# IL-1B inflam inh: inhibitors of inflammasome signaling (IL-1 beta secretion). AID 743279. THP-1 LPS/ATP IL-1B secretion, AlphaLISA, 16 h; active compounds read low. hit rate 4.7% among 360,000. activity change, % at 57.5 µM; in the data active = activity change below about -50%; inconclusive = mostly about -30% to -49%; note: % is set by controls: 0 for no effect and ±100 for the full control effect
#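 THP-1 cells pretreated 1 hr with compounds (up to 57.5 uM final), then stimulated with LPS (250 ng/mL final) plus ATP (1.25 mM final); secreted IL-1B measured by AlphaLISA after 16 hr, decreased signal indicating inhibition.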
# ClpP mod: qHTS Assay for Activators of ClpP | ATP-dependent Clp protease proteolytic subunit (Bacillus subtilis (strain 168)), P80244 | purified B. subtilis ClpP, FRET peptide cleavage, 20 min | Potency, µM (top dose mostly 57.5 µM), for inactives: at the top dose activity change, negative = active | hit rate 1.9% among 340,000 | AID 651965, 2013; active = well fitted falling curve with a large enough effect; inconclusive = small, poorly fitted or top-dose-only effect; inactive = no such curve, though single readings can be large or run the other way; note: potency is the fitted concentration of half-maximal effect; the source files actives as falling curves though it sought activators and does not explain the sign; nearly all actives have a fitted effect of over 65% in size
#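 Purified B. subtilis ClpP, 10 microg/mL final in Tris/HCl pH8 with KCl, BSA, glycerol and Tween-20, cleaved an Abz/nitrotyrosine-quenched decapeptide. Fluorescence (ex 320, em 430) was read at 0 and 20 min at room temperature. Delta was normalized to 5.8 microM ADEP and DMSO/no-enzyme controls.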
# TDP1 cell noCPT: qHTS for Inhibitors of human tyrosyl-DNA phosphodiesterase 1 (TDP1): qHTS in cells in absence of CPT; DT40 Tdp1-/- hTDP1 cells, no CPT, ATP luminescence, 48 h; Potency, µM (highest dose often 46.2 µM), for the others: top-dose activity change, negative = growth inhibition, usual class: inhibitors; hit rate 15% among 420,000; AID 686978, 2013; note: potency is the fitted concentration of half-maximal effect; % is set by controls: 0 for no effect and ±100 for the full control effect; nearly all actives have a fitted effect of over 55% in size
#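 Compound effects on proliferation are scored in DT40 Tdp1-/-;hTDP1 cells in the absence of CPT. ATP levels (CellTiter-Glo luminescence) are recorded after a ≥48 hr, 37 °C incubation.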
# DT40 TDP1 CPT: DT40-hTDP1 cell growth loss with CPT; chicken DT40 Tdp1-/-;hTDP1 cells + 20 nM CPT, ATP luminescence, 48 h; Potency, µM (top dose mostly 46.2 µM), for inactives: at the highest dose activity change, negative = growth inhibition, usual class: inhibitors; hit rate 12% among 420,000; AID 686979; note: potency is the fitted concentration of half-maximal effect; % is set by controls: 0 for no effect and ±100 for the full control effect; nearly all actives have a fitted effect of over 55% in size
#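 Cell growth measured by CellTiter-Glo luminescence after a minimum 48 h, 37 C compound exposure with 20 nM CPT in Tdp1-knockout DT40 cells stably expressing hTDP1, seeded 400/well; qHTS titration format.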
# Starred values were filed as active, the others as inactive; ? = inconclusive; . = no result given. Unless noted, calls come from the whole dose curve; as a rule, active = well fitted inhibition curve with a large enough effect; inconclusive = small, poorly fitted or top-dose-only effect; inactive = flat fitted curve, though single readings scatter.
SMILES,DRD3 antagonist,DRD3 agonist,IL-1B inflam inh,ClpP mod,TDP1 cell noCPT,DT40 TDP1 CPT
C/C=C/c1ccc(OCCCNC(C)CC)c(OC)c1 (centres undefined),?,-4.8,?,-1.3%,-16.5%,1.2%
COc1ccc(Cl)cc1C(=O)Nc1nc(C)cc(C)n1,24.4,2.1,-1.0,-1.2%,1.5%,4.5%
CCOc1ccc(CNc2ccc(N3CCCC3)cc2)cc1,-12.3,-5.5,4.5,-15.0%,8.2µM*,9.2µM*
C/C=C/c1cccc(-c2nc(C(=O)NC3Cc4ccccc4C3)cc3c2[C@@H](CCO)N(C(C)=O)C3)c1,32.1,-5.1,-56.5*,-1.0%,?,14.6µM*
CCC1(C)Cc2c(C#N)c(N)sc(=S)c2CO1 (centres undefined),-85.2*,-6.3,36.2,-4.2%,-17.8%,-6.9%
Cc1cc(C)n(CC(=O)N/N=C/c2ccc([N+](=O)[O-])s2)n1,-12.7,-0.4,?,.,?,23.1µM*
O=C(Nc1cccc(F)c1)N1CC=C(c2ccc(Cl)cc2)CC1,-22.6,-0.8,?,-12.7%,?,?
CCOc1ccc(CCNC(=O)C2CCN(Cc3nc(-c4ccc(OC)c(OC)c4)oc3C)CC2)cc1OCC,.,8.8,.,-2.0%,-7.1%,-1.2%
COc1ccc(NC(=O)CNS(=O)(=O)c2ccc(Cl)cc2)cc1OC,60.4,0.9,24.9,-1.4%,?,-12.1%
COc1ccc(CC(=O)N2CCCc3ccccc32)cc1OC,9.2,-0.4,12.1,-5.0%,?,-26.0%
CC(=O)Nc1cc(-c2ccc(S(C)(=O)=O)cc2)cn2c(-c3ccc(F)c(Cl)c3)cnc12,146.5,26.0,?,?,16.4µM*,18.4µM*
CCN(CC)CCNc1nc(C(F)(F)F)nc2c1nnn2Cc1ccccc1,-2.6,-1.0,-60.2*,.,?,-20.2%
C=CCc1ccc(OCCCN2CCCC(C)C2)c(OC)c1 (centres undefined),-78.8*,-8.7,8.1,1.0%,?,-5.0%
COc1ccc(N(C(C)C(=O)N2CCC(Cc3ccccc3)CC2)S(C)(=O)=O)cc1 (centres undefined),0.9,2.7,-1.4,.,8.2µM*,6.51µM*
CSC1=NNC(c2ccc(C(C)(C)C)cc2)=NN1,-3.7,3.7,-7.4,-1.2%,-23.2%,-14.3%
CC(C)Cc1ccc(CN2CCCC(NC(=O)c3nn(C)c(=O)c4ccccc34)C2)cc1 (centres undefined),-1.9,-2.0,-13.5,0.9%,?,?
CN(CC(=O)Nc1c(Cl)cccc1Cl)C(=O)Cn1[nH]c(=O)c2ccccc2c1=O,-1.6,-0.7,5.8,-21.7%,-23.7%,?
COc1cc(C2C(C(=O)Nc3ccc(C)cc3C)=C(C)Nc3nc(SCc4ccccc4)nn32)cc(OC)c1OC (centres undefined),.,5.2,.,-1.9%,23.1µM*,20.6µM*
CCOc1ccc(NC(=O)CC2C(=O)N(c3ccccc3)C(=O)N2CCc2sccc2C)cc1 (centres undefined),.,0.7,.,1.1%,18.4µM*,14.6µM*
COc1ccc(CC(N)c2csc(NC(=O)c3cc(C(C)(C)C)nn3Cc3ccccc3)n2)cc1 (centres undefined),16.4,5.3,-78.2*,-12.8%,4.61µM*,5.8µM*
COc1ccc(NC(=O)c2cc(-c3ccccc3Cl)on2)cc1OC,3.4,14.9,-27.5,.,-2.6%,-5.5%
CCOC(=O)c1cccc(NC(=O)c2cnc3ccccc3n2)c1,61.8,-7.6,-12.7,-2.5%,25.9µM*,?
Cc1ccc([N+](=O)[O-])c(OCCN2C(=O)NC(C)(C)C2=O)c1,-4.9,0.2,-4.1,2.9%,-18.5%,0.6%
COc1ccc(C2=Nc3ccccc3N(C(=O)c3ccc4c(c3)OCO4)C2C(=O)Nc2c(C)cccc2C)cc1 (centres undefined),-14.4,-6.0,-16.8,?,?,?
CCOC(=O)c1sc(NC(=O)C2CCCCC2)nc1C,-1.2,-0.9,?,-0.9%,?,2.1%
